# Assay results taken from PubChem BioAssay AID1053117 (Broad Institute, 2014).
# Measured potencies and affinities stand elsewhere. The source made the active and inactive calls.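 The calls were made as follows: active = compounds lowering cell ATP signal with a fitted half-effect dose at most twice the top valid dose; inconclusive = flat curve with 30 to 70% signal loss, or bad fit; inactive = wrong direction, flat within 30%, or weaker than limit.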
# Assay: viability loss in HEK293 kidney cells – cell-based, cherry-picks, set 5, cytotoxicity control, dose response (AID 1053117);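 also: more negative means greater loss of ATP signal and more cytotoxicity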
# Conditions: HEK293T viability, CellTiter-Glo ATP luminescence, 72 h; series mostly up to 26 µM
row,SMILES,outcome
1,CCOC(=O)C1=C(C)Nc2nc3ccccc3n2C1c1ccncc1 (stereo not drawn),inactive
2,CO[C@@H]1CN(C)C(=O)c2cc(NC(=O)Nc3ccc(Cl)c(Cl)c3)ccc2OC[C@H](C)NC[C@@H]1C,inactive
3,COC(=O)c1cn(CC(=O)NCc2ccco2)c2ccccc12,inactive
4,C[C@H](O)C#Cc1ccc2c(c1)O[C@@H](CN(C)C)[C@H](C)CN([C@H](C)CO)S2(=O)=O,inactive
5,COC(=O)C[C@H]1CC[C@@H]2[C@H](COc3ccc(NC(=O)Cc4cccs4)cc3C(=O)N2C)O1,inactive
6,N#C[C@H]1[C@@H](c2ccccc2C2=CCCCC2)[C@@H](CO)N1S(=O)(=O)c1ccccc1,inactive
7,O=S(=O)(c1ccccc1F)N1CC[C@@H]2[C@H](CO)Nc3ccc(-c4cccc(F)c4)cc3[C@@H]21,inactive
8,O=c1c2cc(N3CCOCC3)ccc2[nH]c(=S)n1Cc1ccc(Cl)cc1,inactive
9,C[C@H](CO)N1C[C@H](C)[C@H](CN(C)Cc2ccc(-c3ccccc3)cc2)Oc2ccc(NC(=O)C3CCCCC3)cc2C1=O,inactive
10,C[C@H](O)C#Cc1ccc2c(c1)O[C@@H](CN(C)C)[C@H](C)CN([C@@H](C)CO)S2(=O)=O,inactive
11,Cc1ccc(S(=O)(=O)N2CC[C@H]3[C@H](CO)Nc4ccc(-c5cccc(C(=O)N(C)C)c5)cc4[C@H]32)cc1,inactive
12,CC(C)(C)c1cc(Cl)c(O)c(NC(=S)NC(=O)c2cccnc2)c1,inactive
13,Cc1ccc(S(=O)(=O)N2CC3(C)CN(S(=O)(=O)c4ccc(C)cc4)CC(C)(C2)C3=O)cc1,inactive
14,CC1CN(C(=O)c2cc3c(=O)n4ccccc4nc3n2C)CC(C)O1 (stereo not drawn),inactive
15,O=C(OCC(O)C(O)COC(=O)c1ccccc1)c1ccccc1 (stereo not drawn),inactive
16,COc1cccc(CNC(=O)CCc2nnc3ccc(NCCCN4CCCC4=O)nn23)c1,inactive
17,Cc1ccccc1S(=O)(=O)N1CC[C@H]2[C@H](CO)Nc3ccc(-c4ccc(C#N)cc4)cc3[C@H]21,inactive

row,SMILES,outcome
1,Cc1ccc(-c2nc3ncccc3o2)cc1NC(=O)c1ccco1,inactive
2,O=C(CN1CCCC1)Nc1ccc(Oc2ccc(NC(=O)CN3CCCC3)cc2)cc1,inactive
3,O=C(CCC(=O)c1cccs1)NCc1cccnc1,inactive
4,Cc1cc(C)n2ncc(C(=O)NCc3ccc(Cl)cc3)c2n1,inactive
5,Cc1ccc(CS(=O)Cc2ccc(C(=O)NC3CCCC(C)C3C)o2)cc1 (stereo not drawn),inactive
6,NC(=O)C1=C[C@H](c2coc3ccccc3c2=O)C[C@H](OCCCCO)O1,inactive
7,CN(C)c1ccc(-c2ccnc3c2CC(C)(C(=O)NCC2CC2)O3)cc1 (stereo not drawn),inactive
8,COc1ncccc1C(=O)NC1CCCc2c1cnn2-c1ccc(C)c(C)c1 (stereo not drawn),inactive
9,C[C@@H]1CN([C@@H](C)CO)C(=O)c2cc(-c3ccccc3)cnc2O[C@H]1CN(C)C(=O)c1cccc(F)c1,inactive
10,CN1c2ccc(-c3ccccc3)cc2[C@H]2[C@H](CCN2C(=O)CN2CCOCC2)[C@H]1CO,inactive
11,COC(=O)c1c(NC(=O)CN2CCN(c3ccccc3Cl)CC2)sc(C)c1C,inactive
12,Cc1ccn2cc(-c3ccc(NC(=O)c4ccco4)cc3)nc2c1,inactive
13,C[C@H]1CN([C@@H](C)CO)C(=O)c2cc(-c3ccccc3)cnc2O[C@H]1CN(C)Cc1ccccc1,inactive
14,C[C@H](CO)N1C[C@H](C)[C@@H](CN(C)Cc2ccc(-c3ccccc3)cc2)Oc2ccc(NC(=O)CCCN(C)C)cc2C1=O,inactive
15,Cc1cccc(NC(=O)c2ccc(C3SCC(=O)N3CCc3ccccc3)cc2)c1 (stereo not drawn),inactive
16,COCC(=O)Nc1ccc2c(c1)C(=O)N(C)[C@H]1CC[C@@H](CC(=O)NCc3ccccc3Cl)O[C@@H]1CO2,inactive
